From PubChem BioAssay (NCATS)
Records with an inconclusive call do not appear. Activity calls are given as the source filed them. Unless noted, calls come from the whole dose curve; as a rule, active = well fitted curve in the direction sought with a large enough effect; inconclusive = small, poorly fitted or top-dose-only effect, or another doubt; inactive = no such curve, though single readings can be large; an effect the other way counts as inactive or inconclusive.

Tests used:
[1] = Cytometric Cell-Based qHTS for Inhibitors of the mTORC1 Signaling Pathway in MEF (Tsc2-/-, p53-/-) Cells (AID 2660); details: mTORC1 pathway cytometry; series mostly up to 38.3 µM;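 note: Tsc2 and p53 null MEFs carrying empty vector with compound for 24 h; percent of cells above a phospho-rpS6 to PI ratio cutoff in each well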
Outline: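 Percent of cells positive for normalized phospho-S6 staining is reported, with the cutoff set from rapamycin (7.5 nM) versus DMSO wells. Tsc2-/-, p53-/- MEFs received compound for 24 hrs.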

[2] = High Content Imaging Cell-Based qHTS for Inhibitors of the mTORC1 Signaling Pathway in MEF (Tsc2-/-, p53-/-) Cells (AID 2666); details: at 38.3 µM (top of the series);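 note: percent of cells scored positive for phospho-rpS6 Ser235/236 immunostaining by imaging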
Outline: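 Cells were plated, dosed with compound after 24 hrs, and incubated another 24 hrs at 37 degree Celsius. Fixed cells were immunostained for phospho-rpS6 Ser235/236 and counterstained, and the normalized signal was scored as % active cells against rapamycin and DMSO controls.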

[3] = High Content Imaging Cell-Based qHTS for Inhibitors of the mTORC1 Signaling Pathway in MEF Cells (AID 2667); details: series mostly up to 38.3 µM;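 note: Tsc2-/- p53-/- MEFs stably re-expressing wild-type Tsc2 exposed 24 h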
Outline: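 Immunofluorescence for rpS6 phosphorylation in MEFs of Tsc2-/-, p53-/- background rescued with WT Tsc2. Compound exposure lasted 24 hrs. Inhibition was scored against rapamycin-treated control wells.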

[4] = Cytometry Cell-Based qHTS for Inhibitors of the mTORC1 Signaling Pathway in MEF cells (AID 2668); details: mTORC1 pathway readout; series mostly up to 38.3 µM;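 note: Tsc2-/- p53-/- mouse embryonic fibroblasts stably re-expressing wild-type Tsc2; percent cells positive for phospho-rpS6 Ser235/236 relative to propidium iodide stain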
Outline: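 Read-out: phospho-rpS6 Ser235/236 immunofluorescence normalized to propidium iodide intensity, scored as % active cells against a rapamycin (7.5 nM) threshold. Cells: Tsc2-/-, p53-/- MEFs stably expressing WT Tsc2, compound-treated 24 hrs at 37 degree Celsius.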

[5] = target: Ubiquitin carboxyl-terminal hydrolase 2 (Homo sapiens) (UniProt O75604); assay: qHTS Validation Assay for Inhibitors of Ubiquitin-specific Protease USP2a Using CHOP2 as the Reporter (AID 463106); details: USP2a cleavage of CHOP2 reporter, enzymatic; series mostly up to 38.3 µM
Ubiquitin carboxyl-terminal hydrolase 2 (Homo sapiens), sequence (O75604 whole entry, looked up): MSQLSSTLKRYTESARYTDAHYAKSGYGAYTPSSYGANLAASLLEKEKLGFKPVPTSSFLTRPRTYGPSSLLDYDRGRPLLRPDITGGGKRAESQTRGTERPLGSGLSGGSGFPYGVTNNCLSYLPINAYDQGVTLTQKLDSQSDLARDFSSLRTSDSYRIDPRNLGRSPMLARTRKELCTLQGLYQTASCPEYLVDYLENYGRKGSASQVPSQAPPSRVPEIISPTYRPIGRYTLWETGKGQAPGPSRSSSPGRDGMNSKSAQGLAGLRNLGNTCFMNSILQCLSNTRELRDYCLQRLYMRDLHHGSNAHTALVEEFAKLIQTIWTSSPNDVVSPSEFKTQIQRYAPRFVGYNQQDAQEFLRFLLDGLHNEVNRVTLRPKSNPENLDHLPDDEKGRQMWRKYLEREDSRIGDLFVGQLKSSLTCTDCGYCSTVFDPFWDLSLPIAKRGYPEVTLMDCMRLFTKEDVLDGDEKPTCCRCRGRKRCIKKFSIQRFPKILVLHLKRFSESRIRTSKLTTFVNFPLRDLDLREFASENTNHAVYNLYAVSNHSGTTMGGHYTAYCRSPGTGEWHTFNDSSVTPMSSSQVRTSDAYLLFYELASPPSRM
Outline: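 10nM USP2 core + cpd, 30min RT; add 25nM Ub-CHOP2/25nM substrate; 60min RT; FI 485/531nm. Buffer Tris pH 8.0, CaCl2, BME, CHAPS. Norm. to NEM = 100% inhibition; time-zero read flags fluorescent artifacts.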

[6] = target: DNA polymerase III PolC-type (Bacillus subtilis (strain 168)) (UniProt P13267); assay: qHTS Validation Assay for the Inhibitors of DNA Replication in Gram-Positive Bacteria (AID 485295); details: Gram-positive bacterial DNA replication assay; series mostly up to 57.1 µM;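 note: reconstituted holoenzyme with PolC plus beta clamp SSB and primase; PicoGreen fluorescence of double-stranded DNA made on primed circular M13 template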
DNA polymerase III PolC-type (Bacillus subtilis (strain 168)), sequence (P13267 whole entry, looked up): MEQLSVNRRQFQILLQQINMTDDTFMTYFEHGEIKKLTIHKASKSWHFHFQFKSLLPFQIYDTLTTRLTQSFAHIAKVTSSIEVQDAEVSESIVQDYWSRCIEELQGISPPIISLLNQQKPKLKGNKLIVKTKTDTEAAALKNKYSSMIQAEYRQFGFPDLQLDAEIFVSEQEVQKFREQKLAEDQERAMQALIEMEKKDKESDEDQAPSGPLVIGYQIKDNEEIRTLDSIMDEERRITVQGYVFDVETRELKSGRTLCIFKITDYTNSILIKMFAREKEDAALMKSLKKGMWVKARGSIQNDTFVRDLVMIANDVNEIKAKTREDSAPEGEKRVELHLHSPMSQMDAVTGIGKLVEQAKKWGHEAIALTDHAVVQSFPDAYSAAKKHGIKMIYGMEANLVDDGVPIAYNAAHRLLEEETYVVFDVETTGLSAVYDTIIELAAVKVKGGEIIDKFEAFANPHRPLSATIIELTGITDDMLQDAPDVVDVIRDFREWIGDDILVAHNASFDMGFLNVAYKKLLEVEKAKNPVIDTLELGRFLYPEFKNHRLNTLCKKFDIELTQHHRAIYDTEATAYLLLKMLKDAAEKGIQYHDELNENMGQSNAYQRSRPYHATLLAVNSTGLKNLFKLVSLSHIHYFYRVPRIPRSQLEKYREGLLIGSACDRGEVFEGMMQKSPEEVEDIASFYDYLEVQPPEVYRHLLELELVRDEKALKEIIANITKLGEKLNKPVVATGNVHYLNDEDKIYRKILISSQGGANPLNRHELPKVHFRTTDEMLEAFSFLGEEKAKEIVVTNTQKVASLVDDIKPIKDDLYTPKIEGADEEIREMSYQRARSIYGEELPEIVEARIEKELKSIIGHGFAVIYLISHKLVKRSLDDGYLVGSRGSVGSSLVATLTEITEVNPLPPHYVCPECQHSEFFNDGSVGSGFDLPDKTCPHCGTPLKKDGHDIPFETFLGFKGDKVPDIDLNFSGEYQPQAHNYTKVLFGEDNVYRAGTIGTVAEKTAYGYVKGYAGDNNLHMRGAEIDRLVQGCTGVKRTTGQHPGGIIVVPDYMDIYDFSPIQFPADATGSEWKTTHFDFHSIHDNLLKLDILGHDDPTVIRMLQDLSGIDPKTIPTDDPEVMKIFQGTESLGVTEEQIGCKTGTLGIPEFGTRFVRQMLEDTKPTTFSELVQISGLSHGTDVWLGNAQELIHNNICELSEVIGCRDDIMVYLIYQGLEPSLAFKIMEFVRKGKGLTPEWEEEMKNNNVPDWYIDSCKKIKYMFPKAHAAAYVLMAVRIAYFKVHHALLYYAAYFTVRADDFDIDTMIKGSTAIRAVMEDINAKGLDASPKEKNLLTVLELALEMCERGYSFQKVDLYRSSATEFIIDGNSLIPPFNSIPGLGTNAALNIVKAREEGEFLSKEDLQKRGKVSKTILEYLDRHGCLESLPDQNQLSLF
Outline: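 PicoGreen fluorescence (ex 480–485/em 535–540 nm) reports dsDNA synthesized on ssM13Gori template with dNTPs/NTPs. Enzyme: holoenzyme rebuilt from purified PolC, beta subunit, SSB and primase. Compound preincubated before substrate addition; RT throughout.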

[7] = target: Tumor susceptibility gene 101 protein (Homo sapiens) (UniProt Q99816); assay: qHTS Validation Assay for Iinhibitors of HIV-1 Budding by Blocking the Interaction of PTAP/TSG101 (AID 485342; calls by dose curve); details: TSG101-PTAP binding, fluorescence polarization, 4-point titration; series mostly up to 115 µM
Tumor susceptibility gene 101 protein (Homo sapiens), sequence (Q99816 whole entry, looked up, the tested form may be a part): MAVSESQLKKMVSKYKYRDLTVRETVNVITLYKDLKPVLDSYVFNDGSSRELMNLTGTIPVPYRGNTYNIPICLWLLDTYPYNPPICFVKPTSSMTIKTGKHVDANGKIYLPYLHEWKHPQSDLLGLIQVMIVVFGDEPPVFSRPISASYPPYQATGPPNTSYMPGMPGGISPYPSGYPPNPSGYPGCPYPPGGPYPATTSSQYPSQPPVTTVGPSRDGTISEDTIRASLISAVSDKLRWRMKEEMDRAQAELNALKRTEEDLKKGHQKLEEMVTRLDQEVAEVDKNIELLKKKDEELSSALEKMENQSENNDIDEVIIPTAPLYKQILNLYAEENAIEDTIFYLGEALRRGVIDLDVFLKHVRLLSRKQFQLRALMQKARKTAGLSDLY
Outline: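 FP read-out: FITC-PTAP peptide, 50 nM final, binding Tsg101 binding domain, 10 uM final; 20 min r.t.; 10 mM HEPES pH 7.5, 0.15 M NaCl, 0.01% Tween 20, 3 mM EDTA, 0.1 mM TCEP.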

[8] = qHTS Validation Assay to Find Inhibitors of Chronic Active B-Cell Receptor Signaling (AID 485345; active = well fitted curve in the direction sought with a large enough effect in the main read-out, with a control signal flat, not every such curve was filed as active); details: ABC-DLBCL cells, chronic BCR signaling reporter, CBG luciferase; series mostly up to 46.1 µM
Outline: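 Read-out: ratio of filter-corrected green (IkappaBalpha fusion) to red (native) luciferase signal in doxycycline-induced TMD8 cells after 4 h at 37C. Titration spanned 46 uM–3 nM; Data were normalised to basal cells and 10 uM MG-132 wells.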

[9] = target: Beta-2 adrenergic receptor (Homo sapiens) (UniProt P07550); assay: qHTS validation assay of beta-arrestin-biased ligands of beta2-adrenergic receptor (AID 485366); details: cell-based beta-arrestin recruitment to ADRB2, qHTS; series mostly up to 46.1 µM
Beta-2 adrenergic receptor (Homo sapiens), sequence (P07550 whole entry, looked up): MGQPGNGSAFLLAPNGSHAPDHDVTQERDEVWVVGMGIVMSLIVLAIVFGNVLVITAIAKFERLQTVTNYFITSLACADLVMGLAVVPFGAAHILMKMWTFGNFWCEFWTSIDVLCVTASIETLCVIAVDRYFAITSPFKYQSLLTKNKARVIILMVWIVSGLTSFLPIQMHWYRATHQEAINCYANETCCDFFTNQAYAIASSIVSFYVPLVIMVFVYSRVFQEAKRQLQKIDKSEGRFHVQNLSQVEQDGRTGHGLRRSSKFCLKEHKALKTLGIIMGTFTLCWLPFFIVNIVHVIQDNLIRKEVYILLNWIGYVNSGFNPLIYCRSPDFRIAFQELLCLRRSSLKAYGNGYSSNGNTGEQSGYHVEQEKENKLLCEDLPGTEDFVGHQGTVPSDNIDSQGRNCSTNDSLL
Outline: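 Luminescence from a tTA-responsive luciferase, induced when recombinant beta-arrestin is recruited to recombinant beta2-AR, served as the agonism signal. Cells were exposed to compound for 18 hr at 37 degrees C; titrations spanned up to 46 microM.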

[10] = target: Thioredoxin reductase 1, cytoplasmic (Rattus norvegicus) (UniProt O89049); assay: qHTS Assay for Substrates of Mammalian Selenoprotein Thioredoxin Reductase 1 (TrxR1) (AID 488772); details: purified TrxR1, NADPH consumption substrate assay; series mostly up to 57.1 µM;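 note: NADPH fluorescence in the first read after selenite addition and not the 8 min delta; a drop in NADPH fluorescence below the no-compound background marks a TrxR1 substrate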
Thioredoxin reductase 1, cytoplasmic (Rattus norvegicus), sequence (O89049 whole entry, looked up): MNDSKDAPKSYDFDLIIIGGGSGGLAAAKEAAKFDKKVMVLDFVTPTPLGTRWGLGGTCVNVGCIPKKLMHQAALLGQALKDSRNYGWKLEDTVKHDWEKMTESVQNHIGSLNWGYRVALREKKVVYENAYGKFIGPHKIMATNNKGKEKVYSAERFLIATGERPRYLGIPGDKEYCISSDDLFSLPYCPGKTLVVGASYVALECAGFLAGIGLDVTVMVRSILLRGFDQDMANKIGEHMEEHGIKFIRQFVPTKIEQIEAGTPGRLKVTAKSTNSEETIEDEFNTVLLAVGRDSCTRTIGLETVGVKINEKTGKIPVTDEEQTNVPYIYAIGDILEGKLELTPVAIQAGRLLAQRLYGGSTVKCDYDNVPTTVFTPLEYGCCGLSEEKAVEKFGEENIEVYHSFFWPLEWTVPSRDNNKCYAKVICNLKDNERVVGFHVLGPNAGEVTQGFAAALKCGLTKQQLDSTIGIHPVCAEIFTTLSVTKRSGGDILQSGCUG
Outline: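 Quantitative HTS in Tris-HCl buffer at pH 7.5 with EDTA and Tween-20, using rat TrxR1, 400 uM NADPH and 400 uM selenite (final). A fall in initial NADPH fluorescence relative to background marked substrate behaviour.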

[11] = target: Thioredoxin reductase 1, cytoplasmic (Rattus norvegicus) (UniProt O89049); assay: qHTS Assay for Inhibitors of Mammalian Selenoprotein Thioredoxin Reductase 1 (TrxR1) (AID 488773); details: purified TrxR1 enzyme activity; series mostly up to 57.1 µM;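 note: drop in NADPH fluorescence over an 8 min run after selenite addition; nearly all actives have a fitted effect of over 40% in size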
Outline: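 Steps: enzyme (90 nM) plus NADPH (400 uM final), 5 min at ~22 deg C; compound added, 15 min; selenite (400 uM final) added; fluorescence followed for 8 min. Concentration-response curves derived from the normalized delta values.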

[12] = target: Flap endonuclease 1 (Homo sapiens) (UniProt P39748); assay: qHTS Validation Assay for the Inhibitors of Human Flap endonuclease 1 (FEN1) (AID 488816); details: FEN1 nuclease activity, fluorogenic DNA substrate; series mostly up to 57.1 µM
Flap endonuclease 1 (Homo sapiens), sequence (P39748 whole entry, looked up): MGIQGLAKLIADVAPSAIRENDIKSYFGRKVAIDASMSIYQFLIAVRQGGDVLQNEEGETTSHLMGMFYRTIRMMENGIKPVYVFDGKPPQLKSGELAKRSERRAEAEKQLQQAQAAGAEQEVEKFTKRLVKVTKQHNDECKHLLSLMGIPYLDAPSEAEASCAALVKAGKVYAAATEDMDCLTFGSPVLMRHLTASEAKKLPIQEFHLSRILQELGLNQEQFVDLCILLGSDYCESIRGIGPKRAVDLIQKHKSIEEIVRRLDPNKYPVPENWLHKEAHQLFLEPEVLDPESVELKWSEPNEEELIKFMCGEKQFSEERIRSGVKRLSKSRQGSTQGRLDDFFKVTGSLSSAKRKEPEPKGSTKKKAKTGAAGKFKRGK
Outline: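 Readings taken at 0 and 15 min after starting the reaction with 50 nM (final) substrate supplied the signal. Compounds had first sat with 10 nM FEN1 reagent for 15 min at room temperature. Values come from Hill-equation concentration-response fits.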

[13] = target: M-phase phosphoprotein 8 (Homo sapiens) (UniProt Q99549); assay: qHTS Validation Assay for Inhibitors for MPP8 Chromodomain Interactions with Methylated Histone Tails (AID 488949); details: AlphaScreen MPP8 binding to H3K9me3 peptide; series mostly up to 57.1 µM;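 note: AlphaScreen signal from MPP8 chromodomain bound to biotinylated H3K9me3 peptide; top concentration of the series differs between compounds; nearly all actives have a fitted effect of over 55% in size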
M-phase phosphoprotein 8 (Homo sapiens), sequence (Q99549 whole entry, looked up): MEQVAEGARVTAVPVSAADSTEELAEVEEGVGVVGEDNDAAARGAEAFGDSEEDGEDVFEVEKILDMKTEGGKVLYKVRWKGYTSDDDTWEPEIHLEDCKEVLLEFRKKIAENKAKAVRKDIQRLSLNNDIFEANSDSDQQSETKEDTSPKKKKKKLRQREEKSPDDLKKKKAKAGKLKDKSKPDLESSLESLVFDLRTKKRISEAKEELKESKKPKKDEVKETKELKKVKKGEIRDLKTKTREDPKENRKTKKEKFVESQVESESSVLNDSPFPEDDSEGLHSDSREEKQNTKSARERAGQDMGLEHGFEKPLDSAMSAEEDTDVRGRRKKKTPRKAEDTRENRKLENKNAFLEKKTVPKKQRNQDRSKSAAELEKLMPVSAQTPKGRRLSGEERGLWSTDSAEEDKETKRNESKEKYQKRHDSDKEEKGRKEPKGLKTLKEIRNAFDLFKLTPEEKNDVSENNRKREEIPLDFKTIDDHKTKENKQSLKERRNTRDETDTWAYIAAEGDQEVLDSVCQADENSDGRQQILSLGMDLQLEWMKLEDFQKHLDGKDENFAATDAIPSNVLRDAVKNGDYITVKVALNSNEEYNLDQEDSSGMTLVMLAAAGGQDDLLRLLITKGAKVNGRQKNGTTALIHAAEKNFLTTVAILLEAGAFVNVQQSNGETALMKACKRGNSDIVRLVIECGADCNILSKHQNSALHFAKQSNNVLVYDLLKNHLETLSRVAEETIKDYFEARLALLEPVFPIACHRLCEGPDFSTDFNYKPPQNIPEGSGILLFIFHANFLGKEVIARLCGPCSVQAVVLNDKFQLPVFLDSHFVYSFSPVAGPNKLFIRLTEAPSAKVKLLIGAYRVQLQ
Outline: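 AlphaScreen read-out: streptavidin donor and nickel chelate acceptor beads (final 10 ug/mL), 30 min in the dark at RT. Complex of 50 nM MPP8 and 50 nM b-H3(1-18)K9me3 peptide had been exposed to compounds for 30 min beforehand.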

[14] = qHTS for differential inhibitors of proliferation of Plasmodium falciparum line W2 (AID 1883); details: series mostly up to 28.7 µM;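 note: parasites grown with compound for 72 h before lysis and staining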
[15] = qHTS for differential inhibitors of proliferation of Plasmodium falciparum line HB3 (AID 1886); details: series mostly up to 28.7 µM;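 note: parasites grown with compound for 72 h before SYBR Green readout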
[16] = target: Ferritin light chain (Equus caballus) (UniProt P02791); assay: qHTS Validation Assay for Identification of Novel General Anesthetics (AID 2323); details: horse apoferritin, anesthetic-site fluorescent probe displacement; series mostly up to 76.9 µM
Ferritin light chain (Equus caballus), sequence (P02791 2-175 limits assumed): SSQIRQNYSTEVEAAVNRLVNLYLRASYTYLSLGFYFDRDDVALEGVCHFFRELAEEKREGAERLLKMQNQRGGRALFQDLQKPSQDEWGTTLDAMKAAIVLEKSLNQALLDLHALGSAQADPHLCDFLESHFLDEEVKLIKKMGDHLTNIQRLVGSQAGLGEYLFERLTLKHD
Outline: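 10 uM horse-spleen apoferritin + 1-AMA (50% saturated, PBS); cpd pin-transferred, 10 min RT. Ex 380/Em 535 nm endpoint. Activity normalized between free 1-AMA and 1-AMA/apoferritin; 4-parameter Hill fit of concentration-response.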

[17] = target: ATP-dependent DNA helicase Q1 (Homo sapiens) (UniProt P46063); assay: qHTS Validation Assay for Inhibitors of RecQ-Like Dna Helicase 1 (RECQ1) (AID 2353); details: recombinant RECQ1 helicase DNA unwinding assay; series mostly up to 25.6 µM
Outline: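 50 nM RECQ1T1 preincubated 15 min with compound in Tris pH 8.0 buffer with MgCl2, DTT, Tween-20 and 2.5 ug/ml poly(dI-dC); started with 200 nM TAMRA/BHQ-2 forked duplex and 2 mM ATP. Unwinding read as fluorescence (525/598 nm), two reads 2 h apart.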

[18] = Validation screen for small molecules that induce DNA re-replication in MCF 10A normal breast cells (AID 463097); details: MCF 10A cells, DNA re-replication phenotype imaging; series mostly up to 46.1 µM; note: nearly all actives have a fitted effect of over 60% in size
Outline: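 250 MCF 10A cells/well; compound pin-transferred; 48 hr, 37 C, 5% CO2; Hoechst 40 min; imaged 405/500-530 nm. Hits = more high-intensity nuclei.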

[19] = Quantitative high throughput screen for delayed death inhibitors of the malarial parasite plastid, 96 hour incubation (AID 488745); details: Plasmodium falciparum growth; series mostly up to 28.7 µM; note: nearly all actives have a fitted effect of over 70% in size
Outline: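 Luciferase-expressing P. falciparum in erythrocytes (2% hematocrit, 0.1% parasitemia) incubated with compound for 96 h at 37 C, 5% CO2, in RPMI 1640 with 0.5% Albumax. Growth inhibition read as decreased luminescence.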

[20] = Quantitative high throughput screen for delayed death inhibitors of the malarial parasite plastid, 48 hour incubation (AID 488752); details: Plasmodium falciparum growth; series mostly up to 28.7 µM; note: nearly all actives have a fitted effect of over 65% in size
Outline: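 Erythrocytes infected with firefly luciferase-expressing P. falciparum (2% hematocrit, 0.1% parasitemia) cultured with compound for 48 h at 37 C, 5% CO2, in RPMI 1640/0.5% Albumax. Growth inhibition read as loss of luminescence.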

Measured: outcome

C[C@H]1O[C@@H](n2cc(F)c(=O)[nH]c2=O)[C@H](O)[C@H]1O
not listed: [14] | [15] | [16] | [17] | [18] | [19] | [20]
inactive: all other assays above

CCNC(=O)[C@H]1O[C@@H](n2cnc3c(N)nc(NCCc4ccc(CCC(=O)O)cc4)nc32)[C@H](O)[C@H]1O
inactive: [14] | [15] | [16] | [17] | [18] | [19] | [20] | [13]

C=CCc1cccc(C=NNC(=O)CN2CCN(Cc3ccccc3)CC2)c1O
not listed: [4] | [14] | [15] | [16] | [17] | [18] | [19] | [20]
inactive: all other assays above
